Out of some 360,000 compounds screened, about 800 (0.22%) were called active.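 How the source made its calls: active means activation of at least 8% versus controls, or a plate z-score of at least 8; inactive means the rest.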 For the sample, actives were picked, then their nearest neighbours and some compounds at random.
Assay: activators of alpha-DG glycosylation, primary screen, uHTS, Pro5-aDG cells, AlphaScreen (AID 624168);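 further: Pro5 are CHO cells carrying HIG-tagged alpha-DG that lacks glycosylation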
Details: alpha-DG glycosylation AlphaScreen (IIH6), at 10 µM, active compounds read high, 0% Pro5, 100% B10-LARGE cell signal

Compound	activation
OC[C@@H]1CN(C2CCCC2)C[C@H](n2cnc3c(NC4CCC4)ncnc32)O1	0.3% (inactive)
O=S(=O)(c1ccc(Cl)cc1)c1nc(-c2ccccc2F)oc1NCCN1CCOCC1	0.2% (inactive)
CCCCN(CC)CCCNC(=O)c1ccc(CSc2nc3ccncc3[nH]2)cc1	-0.1% (inactive)
COc1ccccc1C1SCCN1C(=O)c1ccc([N+](=O)[O-])cc1 (configuration not stated)	6.9% (active)
COc1cc(C(=O)NCCOC(=O)c2cccc(N(C)C)c2)cc(OC)c1OC	0% (inactive)
Cc1ccc(N2C(=O)SC(N(CC(=O)O)c3ccc(C)cc3)C2=O)cc1 (configuration not stated)	1.3% (inactive)
COCCCNC(=S)N(CCN(C)C)Cc1cc2cc3c(cc2[nH]c1=O)OCCO3	-0.2% (inactive)
Cc1[nH]c(C)c(S(=O)(=O)N2CCN(c3cccc(C(F)(F)F)c3)CC2)c1C(=O)N1CCCCC1	-0.4% (inactive)
COc1ccc(CC(NC(C)=O)C(=O)NC2CCN(C(=O)c3ccc(OC)c(OC)c3)CC2)cc1OC (configuration not stated)	-0.3% (inactive)
CCN(CC)C(=O)C1=C(C)N(Cc2ccc(OC)cc2)C(=O)C(CC(=O)NCc2ccco2)C1 (configuration not stated)	-0.1% (inactive)
CCOC(=O)N1CCN(S(=O)(=O)c2ccc(C(=O)Nc3ccc(F)cc3F)cc2)CC1	-0.1% (inactive)
O=C(NCC(=O)N(Cc1cccs1)C(C(=O)NC1CCCCC1)c1ccco1)c1cccs1 (configuration not stated)	0.5% (inactive)
O=C(O)c1ccccc1-c1cccc2nncn12	0.1% (inactive)
CS(=O)(=O)N(CC(=O)N1CCCCCC1)c1cccc(Cl)c1Cl	-0.1% (inactive)
O=C(Cc1ccc(S(=O)(=O)N2CCOCC2)s1)N1CCN(c2ccc(C(F)(F)F)cc2[N+](=O)[O-])CC1	0.7% (inactive)
Cc1ccc(C(NC(=O)C2CCN(CCOc3ccc(Cl)cc3Cl)CC2)c2ccccn2)cc1 (configuration not stated)	0.4% (inactive)
Cc1cccc2cc(CN(Cc3cccs3)C(=S)NCc3ccco3)c(=O)[nH]c12	0% (inactive)
CCn1cc(CN2CCC(C(=O)Nc3cccc(-c4cccc(Cl)c4)c3)CC2)c(C)n1	7.1% (active)
Cc1ccccc1NC(=O)CCNS(=O)(=O)c1ccc2[nH]c(=O)oc2c1	-0.2% (inactive)

Compound	activation
COCCNC(=O)C(OC(=O)c1cccs1)c1ccc(F)cc1 (configuration not stated)	-0.1% (inactive)
COCCc1nn2c(=O)cc(COC(=O)c3cc(OC)c(OC)c(OC)c3)nc2s1	-0.1% (inactive)
CCOC(=O)c1ccc(NC(=O)Cn2cnc3cc(C)c(C)cc32)cc1	3.2% (active)
O=C(Oc1ccccc1C(=S)N1CCCCC1)c1cc([N+](=O)[O-])cc([N+](=O)[O-])c1	-0.2% (inactive)
COc1cc(CNCCN(C)C)ccc1OCc1c(F)cccc1Cl	8.5% (active)
COC(=O)C(Cc1c[nH]c2ccccc12)NC(=O)CCNC(=O)c1ccco1 (configuration not stated)	0.2% (inactive)
Cc1ccc(Nc2cc(=O)n(C3CCCCC3)c(=O)[nH]2)cc1C	0.5% (inactive)
O=C(C1CCCN(S(=O)(=O)c2ccc([N+](=O)[O-])cc2)C1)N1CCCCC1 (configuration not stated)	0.9% (inactive)
Cc1ccccc1NCC(=O)N/N=C\c1ccc([N+](=O)[O-])s1	9.3% (active)
CC(C)Oc1cc(F)ccc1-c1cc(C(=O)Nc2ccc(F)cc2)[nH]n1	0% (inactive)
O=S(=O)(N1CCCCC1)N1CCNCC1	0% (inactive)
CC(=O)N(c1ccc2oc(=O)sc2c1)S(=O)(=O)c1ccc(C)cc1	0% (inactive)
CCOc1ccc(C(=O)Nc2c3c(nn2-c2ccccc2)CS(=O)(=O)C3)cc1	0.3% (inactive)
Nc1scc[n+]1Cc1cccc2cccnc12	1.9% (active)
CC1(C)CC(=O)C=C(NC2CC(C)(C)NC(C)(C)C2)C1	-0.2% (inactive)
O=C(Nc1ccc(-n2ccnc2P(=O)(O)c2ccccc2)cc1)c1ccccc1Br	-0.1% (inactive)
OCC1OC(n2cnc3c(N4CCCC4)ncnc32)C(O)C1O (configuration not stated)	-0.1% (inactive)
C=CCOc1cccc(CNn2cn[nH]c2=S)c1	0% (inactive)
O=C(COc1cccc(Cl)c1)NCc1ccccc1	0.1% (inactive)

Compound	activation
CC(C)(C)OC(=O)N1CCC(C(=O)NNC(=O)c2ccc(Cl)cc2Cl)CC1	0.1% (inactive)
Cc1cccn2c(=O)nc(SCC(=O)NCc3ccccc3Cl)nc12	0.1% (inactive)
Cc1cc(C)c(C#N)c(SCC(=O)NN2CC(=O)N(c3ccccc3F)CC2=O)n1	-0.2% (inactive)
NC(=O)COC(=O)c1cc(S(=O)(=O)N2CCN(c3ccccc3)CC2)ccc1Cl	-1.4% (inactive)
O=S(=O)(Nc1ccc(OC(F)(F)F)cc1)c1cccc2nonc12	-0.1% (inactive)
O=C(/C(=N\O)n1cncn1)c1ccc(Br)cc1Br	0.2% (inactive)
COc1ccccc1C(=O)C(O)c1ccccc1OC (configuration not stated)	0.1% (inactive)
COc1cccc(C(=O)Nc2nnc(S(=O)(=O)N3CCOCC3)s2)c1	-0.1% (inactive)
c1ccc2cc3c(NCCN4CCOCC4)ccnc3cc2c1	9% (active)
CCc1ccccc1S(=O)(=O)Cc1ccc(C(=O)NCCc2ccccc2)o1	13% (active)
CNC(=O)COc1ccc(S(=O)(=O)Nc2ccccc2)cc1	0.1% (inactive)
Cc1ccsc1C(=O)NCCc1ccco1	-0.1% (inactive)
O=S(=O)(c1ccc(Br)cc1)N1CCC(c2nc3ccccc3[nH]2)CC1	0.7% (inactive)
O=C(Cn1c(=O)sc2ccccc21)Nc1ccc2c(c1)OCCO2	0.4% (inactive)
CC(=O)N/C(=C/c1ccc(OC(F)F)cc1)C(=O)O	-0.4% (inactive)
Cc1c(C(=O)N(C)CCc2cnn(C)c2)oc2c(F)cccc12	0.2% (inactive)
CCOC(=O)C1(CCOc2ccccc2)CCN(C(=O)c2cncs2)CC1	0.1% (inactive)
COc1cc(C(C)=O)ccc1OC(=O)CN1C(=O)c2ccccc2C1=O	-0.1% (inactive)
COc1ccc(CCNC(=O)c2ccc(CS(=O)(=O)c3ccc(Br)cc3)o2)cc1OC	-0.2% (inactive)

— PubChem BioAssay AID624168 (Sanford-Burnham Center for Chemical Genomics, 2012)
